# Shown are actives, neighbours in structure and some others; about 19% of the full set was active somewhere.
# HepG2 tox – counter-screen for TGF-b inhibitors: cytotoxicity in HepG2 cells. HepG2 CAGA-GFP viability, ATP luminescence, 18 h. Potency, µM (top dose mostly 46.1 µM), without a hit: top-dose activity change, negative = cytotoxicity, actives largely listed as cytotoxic. 410,000 tested, 0.76% active. AID 588856; note: potency is the fitted concentration of half-maximal effect
#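 HepG2 CAGA-GFP cells (1000/well, DMEM with 1% FBS) received compound, then TGF-beta at 500 pg/mL final, and were incubated 18 hours at 37 degrees C. Viability was read by CellTiter-Glo luminescence. Media-only wells were set as complete cell-killing and DMSO as no toxicity.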
# TDP1 cell CPT – growth inhibition of DT40 Tdp1-/-;hTDP1 cells with camptothecin (screen for TDP1 inhibitors). AID 686979. Potency, µM (titrated, usually from 46.2 µM), for inactives: at the top dose activity change, negative = growth inhibition, actives largely listed as inhibitors. 420,000 tested, 12% active. chicken DT40 Tdp1-/-;hTDP1 cells + 20 nM CPT, ATP luminescence, 48 h; note: potency is the fitted concentration of half-maximal effect; % is set by controls: 0 for no effect and ±100 for the full control effect; nearly all actives have a fitted effect of over 55% in size
#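 Cell growth measured by CellTiter-Glo luminescence after a minimum 48 h, 37 C compound exposure with 20 nM CPT in Tdp1-knockout DT40 cells stably expressing hTDP1, seeded 400/well; qHTS titration format.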
# IL-1B inflam inh – blocks inflammasome-driven IL-1 beta release; activity change, % at 57.5 µM; THP-1 LPS/ATP IL-1B secretion, AlphaLISA, 16 h; stronger effect = lower value; 360,000 tested, 4.7% active; AID 743279; in the data active = activity change below about -50%; inconclusive = mostly about -30% to -49%; note: % is set by controls: 0 for no effect and ±100 for the full control effect
#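 Secreted IL-1B measured by AlphaLISA bead assay after 16 h compound exposure of THP-1 cells; compounds (final up to 57.5 uM) added 1 h before LPS (250 ng/mL) and ATP (1.25 mM) stimulation; lower signal means less secretion.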
# TDP1 cell noCPT – qHTS for Inhibitors of human tyrosyl-DNA phosphodiesterase 1 (TDP1): qHTS in cells in absence of CPT. 420,000 tested, 15% active. Potency, µM (top dose mostly 46.2 µM), for inactives: at the top dose activity change, negative = growth inhibition, actives largely listed as inhibitors. DT40 Tdp1-/- hTDP1 cells, no CPT, ATP luminescence, 48 h; note: potency is the fitted concentration of half-maximal effect; % is set by controls: 0 for no effect and ±100 for the full control effect; nearly all actives have a fitted effect of over 55% in size
#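 No-CPT arm: Tdp1-/-;hTDP1 DT40 cells (400/well) plus compounds, incubated ≥48 hr at 37 °C. Readout CellTiter-Glo luminescence.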
# TDP1 inh – TDP1 (human) enzyme inhibition | recombinant TDP1, AlphaScreen DNA substrate cleavage | Potency, µM (series often up to 130 µM), for inactives: top-dose activity change, negative = inhibition, usual class: inhibitors | AID 485290 | 350,000 tested, 0.28% active; note: potency is the fitted concentration of half-maximal effect; % is set by controls: 0 for no effect and ±100 for the full control effect; nearly all actives have a fitted effect of over 40% in size
# Target sequence (Q9NUW8 whole entry, looked up): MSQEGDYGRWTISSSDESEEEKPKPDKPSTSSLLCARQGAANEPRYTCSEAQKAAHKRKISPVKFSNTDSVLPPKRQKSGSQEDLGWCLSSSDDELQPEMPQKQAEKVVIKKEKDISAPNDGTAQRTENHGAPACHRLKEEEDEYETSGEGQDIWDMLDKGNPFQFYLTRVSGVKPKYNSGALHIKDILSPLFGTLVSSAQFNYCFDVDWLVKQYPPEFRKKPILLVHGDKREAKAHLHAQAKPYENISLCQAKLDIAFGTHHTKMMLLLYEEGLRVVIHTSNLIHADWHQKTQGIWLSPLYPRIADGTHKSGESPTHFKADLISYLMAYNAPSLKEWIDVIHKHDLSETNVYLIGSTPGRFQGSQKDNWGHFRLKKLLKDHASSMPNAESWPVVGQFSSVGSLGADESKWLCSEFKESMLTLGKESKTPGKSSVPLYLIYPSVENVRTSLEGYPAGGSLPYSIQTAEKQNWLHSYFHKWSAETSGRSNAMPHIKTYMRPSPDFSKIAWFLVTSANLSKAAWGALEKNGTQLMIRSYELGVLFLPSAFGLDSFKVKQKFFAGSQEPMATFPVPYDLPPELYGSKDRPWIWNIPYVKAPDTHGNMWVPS
#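 E. coli-derived human Tdp1, 1 nM final. Cpd preinc 15 min RT; substrate 15 nM final, 5 min RT; AS bead mix 10 ug/ml final, 10 min RT. Signal loss = tyrosine-FITC cleavage. No-enzyme wells = max signal.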
# TGFb inhibitor – blocks TGF-b signaling; HepG2 CAGA-GFP TGF-b/SMAD3 reporter, GFP fluorescence, 18 h; TGF-beta stimulated, 500 pg/mL final; Potency, µM (titrated, usually from 46.1 µM), inactives show at the top dose activity, negative = inhibition, hits mostly inhibitors; 410,000 tested, 1.2% active; AID 588855; note: potency is the fitted concentration of half-maximal effect; % is set by controls: 0 for no effect and ±100 for the full control effect; nearly all actives have a fitted effect of over 65% in size
#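 HEPG2 CAGA-GFP reporter cells (1000/well, DMEM with 1% FBS) received compounds, then recombinant TGF-beta at 500 pg/mL final for 18 hours at 37 degrees C. Per-cell GFP summed per well was normalised to unstimulated and stimulated DMSO controls before curve fitting.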
# Active calls of the source: *; ? = inconclusive; · = no result given; [ ] = another dose, or the depositor's remark. Unless noted, calls come from the whole dose curve; as a rule, active = well fitted curve in the direction sought with a large enough effect; inconclusive = small, poorly fitted or top-dose-only effect, or another doubt; inactive = no such curve, though single readings can be large; an effect the other way counts as inactive or inconclusive.
SMILES,HepG2 tox,TDP1 cell CPT,IL-1B inflam inh,TDP1 cell noCPT,TDP1 inh,TGFb inhibitor
Cc1ccc2c(c1)[C@H]1[C@H](CO2)[C@H](c2ccccc2)[C@]2(C)C(=O)N(Cc3ccc(Cl)cc3)CC(=O)N12,-6%,?,-18,15µM*,1%,-19%
Cc1ccc(C(=O)N/C(=C\c2ccccc2)C(=O)NCCN2CCOCC2)cc1,-3%,1%,9,2%,1%,11%
CCN(CC)c1ncnc2c1ncn2[C@H]1CN(Cc2ccccc2)C[C@@H](CO)O1,-12%,-17%,-11,?,·,14%
CCC(=O)Nc1nc2ccc3sc(C)nc3c2s1,-1%,18µM*,-5,23µM*,8%,-23%
CCOC(=O)c1cccc(NC(=O)c2cc3cc4ccc(C)cc4nc3o2)c1,-1%,-5%,·,-17%,-2%,?
Cc1ccc2nc(NC(=S)NC(=O)c3ccco3)sc2c1,1%,5.2µM*,12,3.3µM*,-3%,-16%
CCOC(=O)c1c(NC(=O)CSc2nc3cccnc3n2C)sc(C(C)=O)c1C,-38%,18µM*,-2,13µM*,5%,-27%
CSc1ccccc1NC(=O)Nc1ccc(Cl)cc1,-34%,21µM*,?,-30%,-4%,?
C[n+]1cn(CC(O)COCc2ccccc2)c2ccccc21 (stereo not drawn),-8%,?,-3,?,4%,-5%
Cc1onc(-c2c(F)cccc2Cl)c1C(=O)N(Cc1ccccc1)C(C)C,-12%,?,12,9.2µM*,·,0%
O=C(CN1CCCN(Cc2ccc(F)cc2)S1(=O)=O)NCc1ccccc1Cl,-2%,?,·,16µM*,0%,?
Cc1cccc(-c2c3c(=O)n(C)c(=O)n(C)c3c3c(C)nc4ccccc4n23)c1,10%,?,·,6.5µM*,2%,16%
Cc1cccc(C)c1NC(=O)CS(=O)CC(=O)Nc1ccc(N2CCOCC2)cc1 (stereo not drawn),-15%,25%,-2,6%,6%,18%
Cc1cc(O)c(-c2cc(C(=O)Nc3ccc(S(=O)(=O)N4CCOCC4)cc3)[nH]n2)cc1C,-42%,?,-105*,18µM*,6%,?
C[C@@H]1CN(Cc2cn(C)nc2-c2cccc(Cl)c2)C[C@H](C)O1,3%,-20%,2,?,-6%,4%
Cc1ccc(NC(=O)Nc2cccs2)cc1,-33%,16µM*,-17,26µM*,0%,-8%
COc1cc(C=O)c(-c2c(C=O)cc(OC)c3c2OCO3)c2c1OCO2,-18%,?,15,12µM*,·,-18%
CCOC(=O)c1c(C)[nH]c(C(=O)NCCc2ccc(OC)c(OC)c2)c1C,-37%,?,-5,15µM*,8%,1%
COC(=O)C1CN(C(=O)COc2ccccc2)c2ccccc2O1 (stereo not drawn),-21%,-3%,22,-8%,·,-3%
CC(C)(C)CC(C)(C)N=C1Nc2ccc(Cl)cc2N[C@]12C[C@H]1CCCC(=O)N3CC[C@@H](C2)[C@@H]13,8.9µM*,?,·,?,·,?
Cc1cccc(C(=O)N2CCC(Cc3ccccc3)CC2)c1[N+](=O)[O-],-32%,8.2µM*,-87*,6.5µM*,3%,-3%
O=C(Sc1cccc2cccnc12)c1ccc(F)cc1,·,·,·,·,0%,·
CN1CC(=O)N2[C@H]3c4ccccc4OC[C@@H]3[C@H](c3ccccc3)[C@]2(C)C1=O,1%,-16%,25,-12%,0%,?
CCc1cccc(C)c1NC(=O)CN1CCCN(Cc2ccccc2Cl)S1(=O)=O,-14%,?,·,23µM*,3%,0%
CN(C)/C(=N\S(=O)(=O)c1ccc(Br)cc1)c1ccccc1,-1%,-18%,1,-9%,·,0%
SMILES,HepG2 tox,TDP1 cell CPT,IL-1B inflam inh,TDP1 cell noCPT,TDP1 inh,TGFb inhibitor
COc1cccc(-c2ccc3ncnc(N4CCN(C)CC4)c3c2)c1,·,13µM*,·,23µM*,·,·
COc1ccccc1NC(=O)N(C)C[C@H]1Oc2ncc(Br)cc2C(=O)N([C@H](C)CO)C[C@H]1C,-7%,3%,15,?,·,?
O=C(CSC1=NS(=O)(=O)c2ccccc21)Nc1ccccc1,-28%,1.8µM*,-16,2.6µM*,9%,?
CCCCCCCCCC(=O)O[C@H](CC(=O)O)C[N+](C)(C)C,·,2%,·,-3%,12%[56.1 µM],·
COC(=O)C1=C(C)N(Cc2ccccc2)C(=NCc2cc(OC)c(OC)c(OC)c2)N[C@H]1CCc1ccccc1,-27%,21µM*,-58*,16µM*,2%,-8%
COc1ccc(C(=O)Nc2cc3c4c(c2)CC(=O)N4CCC3)cc1,-14%,-13%,-1,-29%,-3%,-1%
O=C(c1ccco1)N1N=C(C2CCCCC2)CC1(O)C(F)(F)F (stereo not drawn),-36%,0%,29,-10%,8%,?
COc1ccc(-c2cc(C(F)(F)F)nc(N3CCOCC3)n2)cc1OC,-27%,?,-19,10µM*,1%,9%
CCCCn1c(=O)c2oc3ccccc3c2n(CC(=O)Nc2ccc(CC)cc2)c1=O,-11%,13µM*,·,?,3%,-2%
O=C(Oc1ccc(Br)cc1C(=O)/C=C/c1ccccc1F)c1ccco1,-47%,21µM*,-98*,16µM*,·,16µM*
COc1ccc(Cc2nc3ccc(C(=O)NCCc4ccccc4)cc3o2)cc1,-57%,26µM*,·,?,1%,2%
Cc1ccc(NC(=O)N2CCN(c3ccc(Cl)c(Cl)c3)CC2)cc1,-12%,?,·,3.3µM*,4%,·
Cc1ccc(S(=O)(=O)N2CCOC2CNC(=O)C(=O)NCc2ccc3c(c2)OCO3)cc1 (stereo not drawn),-12%,-25%,-21,-5%,7%,0%

# Screening results: PubChem BioAssay, National Center for Advancing Translational Sciences (NCATS)
